SMILES strings stand for the structures. Results filed as inconclusive are left out. The source made the active and inactive calls. The call rests on the fitted dose curve; in most records, active means well fitted cell-killing curve with a large enough effect in the repeat runs; inconclusive means weak or mixed curves, or effect the other way; inactive means no such curve, though single readings can be large or run the other way. Non-standard residues stand in square brackets, D forms with d. Residues, ends and D or L forms follow the SMILES beside them. *: point of attachment. Sta = CC(C)C[C@H](N)[C@@H](O)CC(=O)O; Isovaleryl = CC(C)CC(=O)*

This assay can be described thus: qHTS assay to identify small molecule antagonists of the glucocorticoid receptor (GR) signaling pathway - cell viability counter screen (AID 720693). Further: nearly all actives have a fitted effect of over 55% in size. To be noted: GR-bla HeLa viability, CellTiter-Glo luminescence, 18 h, with 5 nM dexamethasone present; series mostly up to 58.5 µM. The source says: National Center for Advancing Translational Sciences [NCATS]
NIH Chemical Genomics Center [NCGC]
U.S. Environmental Protection Agency [EPA]
National Institutes of Environmental Health Sciences [NIEHS]
National Toxicology Program [NTP]
U.S. Food and Drug Administration [FDA]
The Glucocorticoid receptor (GR) is one of the members of the nuclear receptor family of ligand-dependent transcription factors. GR plays a critical role in carbohydrate, protein and lipid metabolisms and programmed cell death. CellSensor GR-bla HeLa cell line (Invitrogen) contains a beta-lactamase reporter gene under the control of the glucocorticoid response element stably integrated into HeLa cells, a cervical cancer cell line that expresses glucocorticoid receptor. The activation of the reporter gene under culture conditions can be detected by fluorescence intensity. This cell line has been used to screen the Tox21 10K compound library and to identify the compounds that inhibit the GR signaling. The cytotoxicity of the Tox21 compound library against the GR-bla HeLa cell line was tested in parallel by measuring the cell viability using CellTiter-Glo assay in the same wells.
Tox21 Assay Protocol Summary:
The GR-bla HeLa cells were dispensed at 1500 cells/5 ul/well in 1536-well black wall/clear bottom plates using a Multidrop Combi (ThermoFisher Scientific, Waltham, MA) dispenser. After the assay plates were incubated at a 37 C/5% CO2 incubator for 4 hours, 23 nL of compounds dissolved in DMSO, positive controls or DMSO only was transferred to the assay plate by a pintool station (Kalypsys, San Diego, CA), followed by addition of 1 uL of dexamethasone (5 nM, final concentration in the well). The plates were incubated at 37 C for 18 hours. After 1 uL of LiveBLAzerTM B/G FRET substrate was added using a Flying Reagent Dispenser (Aurora Discovery, San Diego, CA), the plates were incubated at room temperature (RT) for 2 hours, and fluorescence intensity was measured by an Envision plate reader (PerkinElmer, Shelton, CT). After measurement of bla assay, 3 ul CellTiter-Glo (Promega, Madison, WI) was added to measure the cytotoxicity and the plates were then incubated at RT for 30 min. The luminescence was measured using a ViewLux (Perkin Elmer) plate reader.
With `Cc1ccc2cccnc2c1`, the outcome was inactive.

As for `COC(=O)C(c1ccccc1Cl)N1CCc2sccc2C1` (stereo not given), the outcome was inactive.

For the compound `CC12CCCC=C1C(=O)OC2=O` (stereo not given), the call was inactive.

For the compound `Nc1nc(Cl)cc(Cl)n1`, the compound was called inactive.

As to `C=CCN1CCc2nc(N)sc2CC1`, the compound was classed as inactive.

In the case of `C[C@@H](CN1CC(=O)NC(=O)C1)N1CC(=O)NC(=O)C1`, the outcome was inactive.

For `Cc1ccc(N)nc1`, the result was inactive.

As for `C=CC(=O)OCC[N+](C)(C)C`, the result was inactive.

Regarding `Cc1ccc(S(=O)(=O)NC(=O)NN2CC3CCCC3C2)cc1` (stereo not given), the result was inactive.

`C=CCON/C(CCC)=C1\C(=O)CC(C)(C)C(C(=O)OC)=C1O`: the outcome was inactive.

For `CCC(C)(C)C`, the compound was called inactive.

`C=CC(C)(CCC=C(C)C)OC(=O)C(C)C` (stereo not given): the compound was classed as inactive.

For the compound `COC(=O)c1c(C)cc(O)c(C)c1O`, the compound was called inactive.

Regarding `C/C=C(\C)C=O`, the result was inactive.

As to `CCC(C)c1nccnc1OC` (stereo not given), the compound was called inactive.

On to `COc1cc2nc(N3CCN(C(=O)C4CCCO4)CC3)nc(N)c2cc1OC` (stereo not given), for which the outcome was inactive.

For the compound `CCCCCCCCCCCCCCBr`, the result was inactive.

Regarding `NNC(=O)CCCCC(=O)NN`, the result was inactive.

Consider `Cc1cc(O)c(Cl)cc1C`, for which the call was inactive.

Take `CC(=O)Nc1ccc(OCCOCCOc2ccc(NC(C)=O)cc2)cc1`: the call was inactive.

Take `COc1cnc(NS(=O)(=O)c2ccc(N)cc2)nc1`: the outcome was inactive.

Turning to `Cc1ccc(NC(N)=O)cc1`, the result was inactive.

As for `CC(=O)c1ccc2ccc3ccccc3c2c1`, the compound was classed as inactive.

Take `CC(C)OCCO`: the result was inactive.

For the compound `C[C@]12C=CC(=O)C=C1[C@@H](F)C[C@@H]1[C@@H]2[C@@H](O)C[C@@]2(C)[C@H]1CC[C@]2(O)C(=O)CO`, the compound was classed as inactive.

Regarding `CCCCCCC(O)CO` (stereo not given), the compound was called inactive.

Consider `CN(C)CCC[C@@]1(c2ccc(F)cc2)OCc2cc(C#N)ccc21`, for which the call was inactive.

Consider `CCCC(=O)CC`, for which the result was inactive.

For the compound `C[n+]1ccccc1/C=N/O`, the call was inactive.

On to `CCC(=O)OCCOc1ccccc1`, for which the call was inactive.

Consider `N[C@H]1C(O)O[C@H](CO)[C@@H](O)[C@@H]1O` (stereo not given in full), for which the outcome was inactive.

With `CC(O)C(CO)C(C)O` (stereo not given), the result was inactive.

Turning to `NC(=O)CC[C@@H](N)C(=O)O`, the compound was called inactive.

Consider `CCCCCCC(=O)c1ccccc1`, for which the compound was classed as inactive.

In the case of `CC(=O)SCC(CC(=O)c1ccc(C)cc1)C(=O)O` (stereo not given), the compound was called inactive.

As to `Cc1nc2ccc(Cl)cc2[nH]1`, the compound was classed as inactive.

As for `CCCCCCCCOCCC#N`, the compound was called inactive.

As to `CC(C)CC(=O)N[C@H](C(=O)N[C@H](C(=O)N[C@@H](CC(C)C)[C@@H](O)CC(=O)N[C@@H](C)C(=O)N[C@@H](CC(C)C)[C@@H](O)CC(=O)O)C(C)C)C(C)C` (Isovaleryl-VV[Sta]A[Sta]-OH), the call was inactive.

Consider `O=P(O)(O)C(O)(Cc1cccnc1)P(=O)(O)O`, for which the outcome was inactive.

On to `NNC(=O)OCc1ccccc1`, for which the compound was classed as inactive.

The record behind these values is PubChem BioAssay (Tox21).
